# High-throughput results deposited in PubChem BioAssay by several laboratories.
# Shown are actives, neighbours in structure and some others; about 2.6% of the full set was active somewhere.
# Mcl-1 Bim block: inhibitors of Bim peptide binding to Mcl-1, primary screen, biochemical, bead-based flow cytometry, multiplex; Induced myeloid leukemia cell differentiation protein Mcl-1 (Homo sapiens), Q07820; Bim peptide-Mcl-1 binding; inhibition, % at 10 µM; actives 0.1% (n = 190,000); in the data active = inhibition above about 40%;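 note: 0% = no compound tracer wells and 100% = peptide blocker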
# Target sequence (Q07820 whole entry, looked up): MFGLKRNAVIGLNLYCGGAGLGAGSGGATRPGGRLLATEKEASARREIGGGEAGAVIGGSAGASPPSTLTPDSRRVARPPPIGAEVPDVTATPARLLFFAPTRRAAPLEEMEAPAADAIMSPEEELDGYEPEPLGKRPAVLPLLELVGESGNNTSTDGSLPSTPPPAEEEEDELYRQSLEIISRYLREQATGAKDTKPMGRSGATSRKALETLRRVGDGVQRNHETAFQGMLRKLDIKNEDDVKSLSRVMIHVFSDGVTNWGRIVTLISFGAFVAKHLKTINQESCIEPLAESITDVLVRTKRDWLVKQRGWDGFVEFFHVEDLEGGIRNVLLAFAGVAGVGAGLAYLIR
# Mcl1-Bid inh: Mcl-1/Bid binding inhibitors, primary screen, biochemical, TR-FRET, 1536-well; AID 1021, 2008; Induced myeloid leukemia cell differentiation protein Mcl-1 (Homo sapiens), Q07820; actives 0.97% (n = 220,000); TR-FRET Mcl-1/Bid-Dy647 peptide binding; inhibition, % at 21.7 µM;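 active = compounds that cut the binding signal by more than half at the single screening dose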;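 note: His-tagged Mcl-1 with europium anti-His antibody binding Bid BH3 peptide; 0% = Mcl-1 plus peptide wells and 100% = peptide-only wells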
# Mcl1 Noxa PPI: Mcl-1/Noxa binding inhibitors, primary screen, biochemical, TR-FRET, 1536-well; Induced myeloid leukemia cell differentiation protein Mcl-1 (Homo sapiens), Q07820; TR-FRET Mcl-1/Noxa peptide binding, 2 h; inhibition, % at 21.7 µM; actives 1.5% (n = 220,000); AID 1022, 2008;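 active = compounds that cut the protein-peptide binding signal by more than 50% relative to plate controls in a single-dose test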;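 note: His-tagged Mcl-1 with rhodamine Noxa BH3 peptide and terbium anti-His antibody; 0% = Mcl-1 plus Noxa peptide wells and 100% = peptide-only wells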
# MCL1 BIM primary: inhibitors of MCL1 binding to BIM-BH3, primary screen, biochemical, fluorescence polarization; Induced myeloid leukemia cell differentiation protein Mcl-1 (Homo sapiens), Q07820; GST-MCL1 / FITC-Bim-BH3 fluorescence polarization; inhibition, % at 10.9 µM; actives 0.68% (n = 320,000);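 active = inhibition above the mean inhibition of all tested compounds plus 3 SD, set per campaign, cut at about 40% in these data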;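 note: 0% = DMSO wells and 100% = unlabeled Bim-BH3 peptide control; higher means more loss of mP so more displacement of Bim peptide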
# 14-3-3 Bad inh: inhibitors of 14-3-3 zeta/Bad binding, primary screen, biochemical, TR-FRET, bovine 14-3-3 zeta. 14-3-3 protein zeta/delta (Bos taurus), P63103. TR-FRET 14-3-3zeta/Dy647-pBad peptide displacement, 1 h. inhibition, % at 21.7 µM. actives 0.71% (n = 220,000);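 active = inhibition above about 70%, limit read from the data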;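 note: 0% = full 14-3-3 plus peptide FRET controls and 100% = background without 14-3-3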
# Target sequence (P63103 whole entry, looked up): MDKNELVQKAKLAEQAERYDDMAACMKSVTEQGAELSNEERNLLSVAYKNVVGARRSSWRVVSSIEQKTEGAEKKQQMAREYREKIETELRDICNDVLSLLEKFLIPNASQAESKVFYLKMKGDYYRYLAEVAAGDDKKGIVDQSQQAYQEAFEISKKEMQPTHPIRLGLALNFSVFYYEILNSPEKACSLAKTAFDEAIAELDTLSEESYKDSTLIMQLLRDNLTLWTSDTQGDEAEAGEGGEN
# eIF4E-4G inh: eIF4E–eIF4G protein interaction inhibitors, primary screen, biochemical, uHTS, TR-FRET, eIF4GI fragment; AID 782, 2007; Eukaryotic translation initiation factor 4E (Mus musculus) + Eukaryotic translation …; inhibition, % at 21.7 µM; actives 0.37% (n = 220,000); TR-FRET eIF4E-eIF4GI(517-606) binding, 2 h;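 active = inhibition above about 30%, limit read from the data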;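 note: 0% = full FRET control wells and 100% = background wells lacking eIF4GI fragment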
# An asterisk follows results filed as active; . = not tested or not shown.
SMILES,Mcl-1 Bim block,Mcl1-Bid inh,Mcl1 Noxa PPI,MCL1 BIM primary,14-3-3 Bad inh,eIF4E-4G inh
COc1ccc(OC(=O)c2ccncc2)cc1,0,99*,6,7,-3,-10
O=C1NC(=O)c2cc3ccccc3cc21,.,.,.,0,.,.
Cc1cc(C)n2c(Br)c(CN3CCCC(C)C3)nc2n1 (configuration not stated),-3,-18,-4,13,-5,-6
CCc1cc(C(=O)N2CCCC(CO)(Cc3ccc(F)cc3)C2)n(C)n1 (configuration not stated),.,.,.,1,.,.
COc1ccc2c(C)cc3n[nH]c(=S)n3c2c1,.,-15,25,-26,27,33*
c1coc(C2=Nc3cccc4cccc(c34)N2)c1,8,-58,33,24,-10,5
O=C(N/N=C/C(Cl)=C/c1ccc([N+](=O)[O-])cc1)C(=O)Nc1ccc(C(=O)O)cc1,.,10,34,-1,0,-1
Cc1onc(-c2ccccc2Cl)c1C(=O)Nc1ccccc1O,.,.,.,8,.,.
CCOC(=O)c1cc(-c2ccc(OC)cc2)nn1-c1ccccc1C(=O)O,.,-110,-12,-2,2,34*
CCc1nnc(NC(=O)C2CCCN2C(=O)Nc2ccc(Cl)cc2)s1 (configuration not stated),.,.,.,4,.,.
CCN(CC)c1ccc(NC(=O)c2cccnc2)c(C)c1,-5,-6,15,8,-10,7
CCn1c(C)cc(/C=C2\NC(=O)N(Cc3ccc(Cl)cc3)C2=O)c1C,0,90*,83*,8,23,3
CCOc1ccc(N=C2NC(=O)CS2)cc1,.,.,.,-4,.,.
O=C(O)c1cc(Cl)c2c(c1)[C@@H]1C=CC[C@@H]1[C@H](c1ccc(S(=O)(=O)N3CCOCC3)cc1)N2,0,-7,23,48*,3,5
Cc1ccnc(NC(=O)c2ccc(Br)s2)c1,.,.,.,-7,.,.
S=c1[nH]nc(-c2cccs2)n1/N=C/c1c(Cl)cccc1Cl,-7,-10,56*,-22,3,5
Cc1[nH]c2ccc(-c3nnc(SCC(=O)c4ccc(F)cc4)o3)cc2c1C,1,-4,20,-10,12,-2
O=S(=O)(CCN1C=CC(C(F)(F)F)=NCC1)c1ccc(Cl)cc1Cl,.,-3,9,6,-4,1
O=C(Nc1ccc(C2=NCCN2)cc1)c1ccc(Cl)c(C(=O)Nc2ccc(C3=NCCN3)cc2)c1,.,0,57*,-5,41,8
O=C(CN1CCCc2ccccc21)N/N=C/c1c(O)ccc2ccccc12,-7,-169,-58,-1,-8,5
O=c1c(C(c2ccc(O)cc2)c2c(O)nc3n(c2=O)CCS3)c(O)nc2n1CCS2,0,-9,60*,-3,55,9
CC1CCCCC1N(C)C1CCN(C(=O)CNC(=O)/C=C/c2cccc(Cl)c2)CC1 (configuration not stated),.,.,.,-1,.,.
Nc1ccc(Nc2nc(-c3cc4ccccc4oc3=O)cs2)cc1,0,-31,59*,4,6,7
N#CC1=C(N)C(C#N)(C#N)[C@H](c2cccnc2)[C@H]2CN(C(=O)OCc3ccccc3)CC=C12,-3,-14,-2,12,3,5
CCn1c(C)c(C(=O)O)c2cc(OC)c3ccccc3c21,.,.,.,9,.,.
SMILES,Mcl-1 Bim block,Mcl1-Bid inh,Mcl1 Noxa PPI,MCL1 BIM primary,14-3-3 Bad inh,eIF4E-4G inh
Cc1cccc(Nc2nnc(SC/C(O)=C(\C#N)c3nc4ccccc4[nH]3)s2)c1,-3,-23,52*,-2,-11,23
CCCc1cc(=O)[nH]c2nnc(SCC(=O)Nc3cc(C)on3)n12,.,.,.,-5,.,.
N#C/C(=C\c1ccc(O)c(O)c1)C(=O)Nc1ccccc1,.,.,.,17,.,.
Cc1cc(C)c2c(c1)C1C=CCC1C(c1ccc(S(=O)(=O)N3CCOCC3)cc1)N2 (configuration not stated),0,70*,95*,36,-10,-1
COc1ccccc1N1CCN(/N=C/C=C/c2ccccc2[N+](=O)[O-])CC1,.,-103,5,-2,-5,1
Nc1ccc(NC(=O)c2ccc(C(=O)Nc3ccc(N)cc3)cc2)cc1,.,62*,23,0,30,-19
O=C(Nc1ccccc1C(=O)O)/C(=C/c1ccc(Cl)cc1Cl)NC(=O)c1ccco1,.,.,.,-2,.,.
Cc1ccc(CNC(=O)COC(=O)c2cccc(S(=O)(=O)N3CCCCC3)c2)cc1,.,.,.,1,.,.
CC(=O)Sc1nc(-c2ccccc2)[nH]c1S(=O)(=O)c1ccc(C)cc1,-2,-53,70*,-12,-14,0
CCc1ccc2c(COn3nnc4ccc(S(=O)(=O)N(C)C)cc43)cc(=O)oc2c1,-9,53*,12,-5,46,-4
COc1cc(O)oc1C=Nc1ccc(C(F)(F)F)cc1,-2,-46,64*,-5,2,2
CCOC(=O)C1=C(C)NC2=C(C(=O)CC(C)(C)C2)C1c1ccc2c(c1)CCCN2C (configuration not stated),-6,-2,94*,-1,-1,-3
COc1ccc(CN(C(=O)c2ccc3c(c2)OCCO3)C(C(=O)NC2CCCCC2)c2ccc3ncccc3c2)cc1 (configuration not stated),0,2,-1,6,-2,-3
O=C(CCN1C(=O)/C(=C/c2cccc(Br)c2)SC1=S)NNC(=O)c1cccnc1,7,67*,46,5,50,0
CCOC(=O)C1CCCN(c2ncnc3c2oc2ccccc23)C1 (configuration not stated),-4,34,21,-7,83*,7
CCOC(=O)c1c(NC(C)=O)sc2c(O)c(Br)cc(Br)c12,-3,-15,84*,27,7,22
CS(=O)(=O)N1CCN(Cc2ccc(C(F)(F)F)cc2)CC1,0,52*,19,-13,81*,2
O=C(N/N=C/c1ccc(O)cc1)c1cccc(N/N=C/c2ccc(O)cc2)c1,.,-31,80*,3,-2,0
OCCN1CCN(c2nc(NCc3ccco3)c3ccccc3n2)CC1,-1,1,51*,-4,33,4
Cc1ccc(N(CC(=O)Nc2cccc(Cl)c2C)S(C)(=O)=O)cc1,.,.,.,-6,.,.
O=C(O)c1cccc(NC(=S)N/N=C/c2cccc(O)c2)c1,0,-36,17,21,0,-5
